Results as given in PubChem BioAssay (NCATS).
Where “and” joins values, the source holds several entries; their conditions need not be identical. Equal entries are not always repeated. Inconclusive results are not listed. Some structures have more than one record in an assay (separate samples or runs), and their calls can disagree. Calls of active or inactive are those of the source. Calls follow the shape of the dose curve; as a rule, active = well fitted curve in the direction sought with a large enough effect; inconclusive = small, poorly fitted or top-dose-only effect, or another doubt; inactive = no such curve, though single readings can be large; an effect the other way counts as inactive or inconclusive.

Key:
[1] = test system: TAB165; experiment: qHTS profiling for inhibitors of Plasmodium falciparum proliferation (AID 504749);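 also: 0% = DMSO vehicle and full inhibition = artemisinin control; nearly all actives have a fitted effect of over 60% in size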; conditions: P. falciparum in erythrocytes, SYBR Green DNA, 72 h; series mostly up to 28.7 µM
Method in brief: (§1)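 Quantitative HTS: compounds pinned into medium, infected erythrocytes added (0.3% parasitemia, 2.5% hematocrit), 72 h culture at 37 C under 5% CO2. Saponin/Triton lysis with SYBR Green I, overnight RT, then fluorescence read.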

[2] = test system: W2; experiment: as above; conditions: P. falciparum in erythrocytes, SYBR Green DNA, 72 h; series mostly up to 28.7 µM
Method in brief: as §1

[3] = test system: CRL-7250; experiment: Cytotoxic Profiling of Annotated Libraries Using Quantitative High-Throughput Screening (AID 1296008); conditions: Five cell lines viability, CellTiter-Glo ATP luminescence, 48-72 h; max response: stronger effect = lower value; also: nearly all actives have a fitted effect of over 60% in size; also: potency is read from the fitted curve at half-maximal effect; as to max response: % is scaled to controls: 0 for no effect and ±100 for the full control effect
Method in brief: (§2)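 Compounds were pin-transferred onto cells and incubated 48 or 72 hr at 37 degree Celsius, 95% humidity. CellTiter-Glo was added, plates sat 10 min at room temperature, then ATP-coupled luminescence was imaged as the viability read-out.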

[4] = test system: HEK293; experiment: as above; conditions: Five cell lines viability, CellTiter-Glo ATP luminescence, 48-72 h; max response: stronger effect = lower value
Method in brief: as §2

[5] = test system: HaCat; experiment: as above; conditions: Five cell lines viability, CellTiter-Glo ATP luminescence, 48-72 h; max response: stronger effect = lower value
Method in brief: as §2

[6] = test system: KB-3-1; experiment: as above; conditions: Five cell lines viability, CellTiter-Glo ATP luminescence, 48-72 h; max response: stronger effect = lower value
Method in brief: as §2

[7] = test system: NIH3T3; experiment: as above; conditions: Five cell lines viability, CellTiter-Glo ATP luminescence, 48-72 h; max response: stronger effect = lower value
Method in brief: as §2

[8] = test system: HACAT; experiment: qHTS assay to identify novel small-molecules to repurpose for Merkel cell carcinoma treatment (AID 1296009); conditions: MCC and control cell lines, CellTiter-Glo viability, 72 h; at 44.8 µM (top of the series) unless noted; also: nearly all actives have a fitted effect of over 60% in size; also: potency is read from the fitted curve at half-maximal effect
Method in brief: (§3)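 Viability readout: ATP luminescence (CellTiter-Glo) after 72 hr drug exposure at 37 degree celsius. Dose-response format was 8 points for NPC and 11 points for MIPE; data normalized to in-plate controls.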

[9] = test system: MCC-13; experiment: as above; conditions: MCC and control cell lines, CellTiter-Glo viability, 72 h; series mostly up to 46 µM
Method in brief: as §3

[10] = test system: MCC-26; experiment: as above; conditions: MCC and control cell lines, CellTiter-Glo viability, 72 h; series mostly up to 46 µM
Method in brief: as §3

[11] = test system: MKL-1; experiment: as above; conditions: MCC and control cell lines, CellTiter-Glo viability, 72 h; series mostly up to 46 µM
Method in brief: as §3

[12] = test system: MKL-2; experiment: as above; conditions: MCC and control cell lines, CellTiter-Glo viability, 72 h; series mostly up to 46 µM
Method in brief: as §3

[13] = test system: UISO; experiment: as above; conditions: MCC and control cell lines, CellTiter-Glo viability, 72 h; series mostly up to 46 µM
Method in brief: as §3

[14] = test system: WaGa; experiment: as above; conditions: MCC and control cell lines, CellTiter-Glo viability, 72 h; series mostly up to 46 µM
Method in brief: as §3

[15] = test system: C33A; experiment: Primary qHTS to identify gynecologic anti-cancer compounds using libraries of approved drugs and bioactive compounds (AID 1345084); conditions: Gynecologic cancer cell panel viability, ATPlite luminescence, 48 h; series mostly up to 57.5 µM; also: nearly all actives have a fitted effect of over 55% in size; also: potency is read from the fitted curve at half-maximal effect
Method in brief: (§4)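 ATP-based viability (ATPlite), 1,000 cells/well, 16 h pre-incubation, 48 h compound at 37 C, 5% CO2, 15 min RT before read.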

[16] = test system: CAOV3; experiment: as above; conditions: Gynecologic cancer cell panel viability, ATPlite luminescence, 48 h; series mostly up to 57.5 µM
Method in brief: as §4

[17] = test system: CASKI; experiment: as above; conditions: Gynecologic cancer cell panel viability, ATPlite luminescence, 48 h; series mostly up to 57.5 µM
Method in brief: as §4

[18] = test system: Es-2; experiment: as above; conditions: Gynecologic cancer cell panel viability, ATPlite luminescence, 48 h; series mostly up to 57.5 µM
Method in brief: as §4

[19] = test system: NIH3T3; experiment: qHTS assay to identify novel small-molecules to repurpose for Merkel cell carcinoma treatment (AID 1296009); conditions: MCC and control cell lines, CellTiter-Glo viability, 72 h; at 44.8 µM (top of the series) unless noted; also: nearly all actives have a fitted effect of over 60% in size; also: potency is read from the fitted curve at half-maximal effect
Method in brief: as §3

NCCCC(N)(C(=O)O)C(F)F (stereo not drawn)
inactive: Potency [1] | Potency [2] | max response [3] -1.33% and -4.78% | max response [4] -1.85% and -25.2% | max response [5] -8.41% | outcome [5] | max response [6] -4.94% and 7.79% | max response [7] -17.4% | outcome [8] | Potency [9] | Potency [10] | Potency [11] | Potency [12] | Potency [13] | Potency [14] | Potency [15] | Potency [16] | Potency [17] | Potency [18]

CS(=O)(=O)Oc1ccc2c(NC(N)=O)c(C(=O)c3ccc(Cl)cc3Cl)oc2c1
inactive: outcome [3] | max response [4] 3.62% | outcome [5] | max response [6] 0.867% | max response [7] -0.156% | outcome [8] | Potency [9] | Potency [10] | Potency [13]
active: Potency [11] 8.33 µM | Potency [12] 2.96 µM | Potency [14] 0.833 µM

OCCn1cc(-c2cnc3nnn(Cc4ccc5ncccc5c4)c3n2)cn1
inactive: max response [3] -20.1% | max response [4] -13.9% | max response [5] -20.1% | max response [6] 1.4% and -22% | max response [7] -29.5% | Potency [9] | Potency [10] | Potency [11] | Potency [12] | Potency [13] | Potency [14] | Potency [15] | Potency [16] | Potency [17] | Potency [18]

O=C1CCc2cc(OCCCCc3nnnn3C3CCCCC3)ccc2N1
inactive: Potency [2] | max response [3] -14.2% and -108% | max response [4] -7.13% | outcome [5] | max response [6] -0.483% and -0.724% | outcome [7] | outcome [8] | Potency [9] | Potency [10] | Potency [11] | Potency [12] | outcome [19] | Potency [13] | Potency [14] | Potency [15] | Potency [16] | Potency [17] | Potency [18]

COc1cc2c(cc1OC)CN(CCc1ccc(NC(=O)c3cccc4c(=O)c5cccc(OC)c5[nH]c34)cc1)CC2
inactive: max response [3] 0.448% and -2.79% | outcome [5] | max response [6] 4.69% and -0.508% | max response [7] 3.98% | outcome [7] | outcome [8] | Potency [9] | Potency [10] | Potency [11] | outcome [19] | Potency [15] | Potency [16] | Potency [17] | Potency [18]
active: Potency [4] 11.8 µM and 7.31 µM | Potency [12] 16.6 µM

Cc1csc(NC(=O)c2sc3nc4c(c(C(F)(F)F)c3c2N)CCC4)n1
active: Potency [16] 1.12 µM | Potency [18] 2.51 µM
inactive: max response [3] -0.546% and -0.36% | max response [4] -22.1% | max response [6] 1.14% and -9.3% | max response [7] -3.35% and -3.51% | outcome [8] | Potency [9] | Potency [10] | Potency [11] | Potency [12] | Potency [13] | Potency [14]

CCCc1nn(C)c2c(=O)[nH]c(-c3cc(S(=O)(=O)N4CCN(C)CC4)ccc3OCC)nc12
inactive: Potency [1] | max response [3] -31.4% and 2.3% | max response [6] 4.32% | outcome [6] | max response [7] -19.3% and 3.51% | Potency [9] | Potency [10] | Potency [11] | Potency [12] | Potency [13] | Potency [14] | Potency [15] | Potency [16] | Potency [17] | Potency [18]
active: Potency [4] 18.7 µM

CC1(C)SCCN(S(=O)(=O)c2ccc(OCC#CCO)cc2)[C@@H]1C(=O)NO
inactive: max response [3] -4.21% | max response [4] -25.6% | outcome [6] | max response [7] -11.8% | Potency [9] | Potency [12] | Potency [13]

CNCc1ccc(-c2[nH]c3cc(F)cc4c3c2CCNC4=O)cc1
inactive: outcome [3] | max response [6] 9.78% | max response [7] -1.23% and -23.6% | outcome [8] | Potency [9] | Potency [10] | Potency [11] | Potency [14] | Potency [15] | Potency [17] | Potency [18]
active: Potency [4] 11.6 µM

CO[C@@H]1[C@H](N(C)C(=O)c2ccccc2)C[C@H]2O[C@]1(C)n1c3ccccc3c3c4c(c5c6ccccc6n2c5c31)C(=O)NC4
active: Potency [3] 1.48 µM | Potency [4] 8.33 µM | Potency [6] 3.32 µM | Potency [7] 1.66 µM | Potency [9] 2.96 µM | Potency [10] 4.69 µM

CS(=O)(=O)c1ccc(C(=O)Nc2ccc(Cl)c(-c3ccccn3)c2)c(Cl)c1
inactive: max response [3] -4.31% and 3.97% | max response [4] -6.21% | max response [5] -0.0394% | max response [6] 9.49% and -9.43% | max response [7] -17.3% and -11.2% | Potency [9] | Potency [11] | Potency [12] | Potency [13] | Potency [14] | Potency [16] | Potency [17] | Potency [18]

NCCc1ccc(O)c(O)c1
inactive and 18.8 µM (active): Potency [13]
active: Potency [14] 11.9 µM
inactive: Potency [1] | max response [3] 1.67% and -14% | max response [4] -42.9% | max response [6] -3.12% and 0.713% | max response [7] 2.44% and -9.95% | outcome [8] | Potency [10] | Potency [15] | Potency [16] | Potency [17] | Potency [18]
inactive and 23.7 µM (active): Potency [11]
inactive and 5.31 µM (active): Potency [9]
18.7 µM (active) and inactive: Potency [12]
